Source: PubChem
Most compounds without a hit are left out; they make up all but 2.4% or so of the library.
POLK inh = qHTS for Inhibitors of Polymerase Kappa; purified Pol kappa, fluorescent DNA synthesis assay, 10 min; Potency, µM (highest dose often 107 µM), inactives show top-dose activity, negative = inhibition, most hits filed as inhibitors; 400,000 compounds, 0.53% hits; AID 588579, 2011; note: % is set by controls: 0 for no effect and ±100 for the full control effect
Target sequence (Q9UBT6 whole entry, looked up): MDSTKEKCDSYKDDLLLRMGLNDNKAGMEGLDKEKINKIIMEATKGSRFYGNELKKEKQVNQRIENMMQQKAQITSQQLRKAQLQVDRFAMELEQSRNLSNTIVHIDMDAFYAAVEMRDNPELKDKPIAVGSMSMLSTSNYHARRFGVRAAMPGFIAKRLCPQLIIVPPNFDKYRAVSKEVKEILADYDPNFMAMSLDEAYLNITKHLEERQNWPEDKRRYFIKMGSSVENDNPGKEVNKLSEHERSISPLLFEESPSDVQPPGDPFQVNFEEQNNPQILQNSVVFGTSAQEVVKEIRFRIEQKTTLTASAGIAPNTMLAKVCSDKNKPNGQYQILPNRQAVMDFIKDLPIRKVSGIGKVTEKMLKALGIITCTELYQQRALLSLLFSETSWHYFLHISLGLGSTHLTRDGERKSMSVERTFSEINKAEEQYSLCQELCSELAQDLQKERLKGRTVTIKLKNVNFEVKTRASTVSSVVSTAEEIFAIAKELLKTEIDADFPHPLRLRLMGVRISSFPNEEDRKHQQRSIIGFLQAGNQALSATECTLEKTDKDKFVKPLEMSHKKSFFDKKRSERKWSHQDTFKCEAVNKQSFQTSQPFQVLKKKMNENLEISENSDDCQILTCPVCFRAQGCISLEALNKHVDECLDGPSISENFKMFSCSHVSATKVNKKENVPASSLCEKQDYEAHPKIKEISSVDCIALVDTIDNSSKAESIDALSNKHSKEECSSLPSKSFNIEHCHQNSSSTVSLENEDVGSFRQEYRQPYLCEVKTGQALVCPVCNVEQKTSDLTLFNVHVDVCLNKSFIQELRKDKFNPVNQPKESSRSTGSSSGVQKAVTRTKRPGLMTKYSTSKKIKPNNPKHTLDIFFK
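Kinetic fluorescence screen: compound preincubated 15 min RT with 10 nM enzyme; 50 nM substrate (final) initiates; reads at 0/10 min.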
Pol eta inh = qHTS for Inhibitors of Polymerase Eta. recombinant Pol eta, fluorescent DNA replication assay. Potency, µM (highest dose often 114 µM), for inactives: at the highest dose activity change, negative = inhibition, most hits filed as inhibitors. 390,000 compounds, 1.2% hits; note: % is set by controls: 0 for no effect and ±100 for the full control effect
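Pol eta at 10 nM preincubated with compounds 15 min at room temperature; reaction started with fluorescent substrate (50 nM final) and read kinetically at 0 and 10 min.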
POLB inh = qHTS Assay for Inhibitors of DNA Polymerase Beta | Pol beta primer extension/strand displacement, fluorescence kinetic | Potency, µM (top dose mostly 114 µM), without a hit: at the top dose activity change, negative = inhibition, hits mostly inhibitors | 340,000 compounds, 1.3% hits | AID 485314, 2010; note: % is set by controls: 0 for no effect and ±100 for the full control effect
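Kinetic readout of DNA synthesis with strand displacement by Pol beta. Compound and 10 nM enzyme sit 15 min at room temperature; 50 nM substrate starts the reaction, read immediately and at 10 min.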
FEN1 inh = qHTS Assay for the Inhibitors of Human Flap endonuclease 1 (FEN1). AID 588795, 2011. Potency, µM (top dose mostly 114 µM), for the others: at the highest dose activity change, negative = inhibition, usual class: inhibitors. Recombinant FEN1 flap cleavage, fluorescence, 15 min. P39748. 390,000 compounds, 0.35% hits; note: % is set by controls: 0 for no effect and ±100 for the full control effect; nearly all actives have a fitted effect of over 65% in size
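In this screen, 50 nM flap DNA substrate was added to 10 nM FEN1 pretreated with compound for 15 min at room temperature; cleavage was followed with reads at 0 and 15 min, and Hill fitting gave concentration–response parameters.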
Pol iota inh = qHTS for Inhibitors of Polymerase Iota; Pol iota fluorescent replication assay, 10 min; 390,000 compounds, 1% hits; Potency, µM (series often up to 115 µM), inactives show top-dose activity, negative = inhibition, most hits filed as inhibitors; DNA polymerase iota (Homo sapiens), Q9UNA4; AID 588590, 2011
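Pol iota at 10 nM preincubated 15 min with compounds at room temperature; reaction started with fluorescent substrate, 50 nM final. Fluorescence read kinetically at 0 and 10 min; buffer-only wells as negative control.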
WRN inhibitor = qHTS for Inhibitors of WRN Helicase; WRN helicase unwinding, fluorescent forked duplex, kinetic; Potency, µM (highest dose often 114 µM), for the others: at the highest dose activity change, negative = inhibition, usual class: inhibitors; 360,000 compounds, 0.46% hits; AID 651768, 2012; note: % is set by controls: 0 for no effect and ±100 for the full control effect; nearly all actives have a fitted effect of over 55% in size
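Kinetic red-fluorescence monitoring (525/598 nm) tracks WRN helicase activity after 100 nM fluorophore-quencher forked duplex and 2 mM ATP are added to 20 nM enzyme pretreated 15 min at room temperature with compound.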
Numbers without * were called inactive; ? = inconclusive; . = not tested or not shown; [ ] = another dose, or the depositor's remark. Calls come from the whole dose curve; as a rule, active = well fitted curve in the direction sought with a large enough effect; inconclusive = small, poorly fitted or top-dose-only effect, or another doubt; inactive = no such curve, though single readings can be large; an effect the other way counts as inactive or inconclusive. Potency is the fitted concentration of half-maximal effect.

SMILES	POLK inh	Pol eta inh	POLB inh	FEN1 inh	Pol iota inh	WRN inhibitor
Cc1ccc(OCc2nn3c(-c4n[nH]c5c4CCC5)nnc3s2)cc1	.	.	14µM*	.	.	.
CC(=O)c1ccc(Cc2cnc(N)s2)cc1	-6%	1%	17%	-11%	5%	-14%
COc1ccc(NCc2cc3cc4c(cc3n(CC(=O)Nc3cc(C)ccc3C)c2=O)OCCO4)cc1	9%	-18%	1%	16%	14%	.
O=C(O)/C=C/c1ccc(-c2cccc(C(F)(F)F)c2)o1	-2%[60.1 µM]	19%	12%	16%	-1%	-4%
Cc1cc(/C=C2\C(=N)N3N=C(S(C)(=O)=O)SC3=NC2=O)c(C)n1Cc1ccccc1	-8%	35µM*	?	-18%	?	?
CCN1/C(=C/c2ccc3cc(C)cc(C)c3[n+]2CC)Sc2cc(C)ccc21	-24%	79µM*	50µM*	?	-26%	18µM*
NCC[C@H](O)C(=O)N[C@@H]1C[C@H](N)[C@@H](O[C@H]2O[C@H](CN)CC[C@H]2N)[C@H](O)[C@H]1O[C@H]1O[C@H](CO)[C@@H](O)[C@H](N)[C@H]1O	3%[19.4 µM]	.	.	.	.	.
COc1ccc(NS(=O)(=O)c2cccc(C(=O)N/N=C(/C)c3ccc(-n4ccnc4)cc3)c2)cc1	-13%	-14%	.	-14%	40µM*	?
CCOc1ccc(C(NC(=O)CC)c2c(O)ccc3ccccc23)cc1 (configuration not stated)	-4%	-10%	0%	-24%	-15%	1%
COCCCNC(=O)Cn1c(=O)n(-c2cccc(C)c2)c(=O)c2c1c1cc(C)ccc1n2C	-22%[60.1 µM]	-7%	-3%	16%	?	.
Cc1ccc(N=c2ssnc2Cl)cc1	10%	-5%	2%	-1%	?	50µM*
O=C(Sc1n[nH]c(=O)[nH]c1=O)c1ccccc1	0%	-12%	.	1%	?	18µM*
OCCCCCN=c1cc(-c2ccccc2)oc2ccc(Cl)cc12	-25%	-23%	35µM*	?	-23%	-21%
CCCC[C@@H]1CCCO[C@@](C(=O)NCCOC)(C(F)(F)F)C1	1%	.	.	17%	8%	.
O=C(Cc1ccc(OCCCCc2ccccc2)cc1)NO	-25%	.	.	?	21%	.
CC(=O)c1c2c3c(cccc3n(C)c1=O)C(=O)c1ccccc1-2	-22%	?	?	-16%	?	-20%
COc1ccc2cc3c(N)c(C(=O)NCc4ccco4)sc3nc2c1	?	?	3%	?	?	-18%
Cn1c(SCc2nc3ccccc3[nH]2)nnc1-c1cccnc1	-8%	-18%	12%	6%	19%	0%
Oc1ccc(N=Nc2c(O)ccc3ccccc23)cc1	-7%	-8%	-14%	-21%	-2%	-26%
CCCC(=O)Nc1ccc(S(=O)(=O)Nc2cc(C)nc(C)n2)cc1	-18%	-6%	15%	6%	5%	-5%
Nc1cc(C(=O)O)c(N)c2c1C(=O)c1ccccc1C2=O	?	20µM*	?	35µM*	20µM*	?
O=C(Nc1ccccc1C(=O)OCc1cc(=O)n2ccsc2n1)c1cccc(F)c1	-9%[60.1 µM]	-5%	7%	14%	17%	.
c1cc2[nH]snc2c2nc(C3CC3)nc12	-8%	79µM*	4%	?	?	-15%[57.1 µM]
N#CC1=C(N)SC(N)=C(C#N)C1c1ccoc1	.	.	7.1µM*	.	.	.
Cc1c(Cl)sn(-c2ccc(Cl)cc2)c1=O	-6%	5%	-1%	?	64%	16µM*
SMILES	POLK inh	Pol eta inh	POLB inh	FEN1 inh	Pol iota inh	WRN inhibitor
COc1ccc(COc2ccsc2C(=O)Nc2ccc(Cl)c(Cl)c2)cc1	-1%	?	35µM*	4%	45%	-29%[57.1 µM]
COc1ccc(CNc2ncncc2-c2cccc(NS(C)(=O)=O)c2)c(OC)c1	-1%[60.1 µM]	.	.	.	.	.
O=C(O)c1ccc(COc2ccccc2/C=C2\NC(=O)N(Cc3ccccc3)C2=O)cc1	-18%	5%	-5%	?	29%	-14%
CCOc1cc(/C=C\c2nc(O)c([N+](=O)[O-])c(=O)[nH]2)ccc1OC(C)CC (configuration not stated)	-2%	-1%	3%	-4%	?	-17%
COc1ccc(CC2=C(O)c3ccccc3C(=O)C2=O)cc1	-1%	-18%	23%	-6%	?	7%
Cc1cccc(NC(=O)CSc2nc(NS(=O)(=O)c3ccccc3)cc(=O)[nH]2)c1	-28%	-4%	32µM*	-4%	?	10%
Cc1sc2ncnc(SCC(=O)NC(=O)NCc3ccco3)c2c1C	?	89µM*	11µM*	-20%	?	-27%
Cc1ccc(-c2nc3n(n2)Cc2ccccc2-3)cc1	-8%	-6%	?	-6%	?	?
Cc1nn(-c2ccccc2)c(C)c1/C=N/NC(=O)c1cc(O)cc(O)c1	5%	-16%	10%	-18%	60%	1%
O=C(CSc1nc(O)cc(=O)n1-c1ccccc1)Nc1ccc2c3c(cccc13)CC2	-17%	-29%	35µM*	2%	?	?
O=C(CC1CCCC1)NNC(=O)c1ccccc1O	.	-3%	.	.	.	2%
